From PubChem BioAssay AID1159580 (chemical genetic matrix, 2015)
The whole screen tested about 5,500 compounds, of which about 2,000 (36%) were called active. Another 18% or so got no clear call; they are omitted. No stated cut-off is given here; in the data, active means normalized growth mostly below about 0.91 (no sharp cut-off); inconclusive means no clear call, values can overlap the other calls; inactive means mostly above about 0.92. This is one part of the list.

Assay: chemical genetic growth profiling, strain panel (AID 1159580);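 further: tested at 20 µM; growth read once vehicle control cultures reached saturation at 30 °C; 1 = growth at the plate median or of vehicle wells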
Conditions: S. cerevisiae deletion strains, growth OD

Measured: normalized growth

CNC(=O)N(C)c1nnc(C(C)(C)C)s1
inactive: locus YAL013W, strain DEP1, stronger effect = lower value 1.01 | locus YAL021C, strain ccr4, stronger effect = lower value 0.935 | locus YAL026C, strain drs2, stronger effect = lower value 0.993 | locus YAL030W, strain snc1, stronger effect = lower value 1 | locus YBL061C, strain skt5, stronger effect = lower value 0.997 | locus YBR009C, strain hhf1, stronger effect = lower value 1.01 | locus YBR021W, strain FUR4, stronger effect = lower value 1.04 | locus YBR023C, strain chs3, stronger effect = lower value 0.994 | locus YBR171W, strain sec66, stronger effect = lower value 0.983 | locus YBR229C, strain ROT2, stronger effect = lower value 1.01 | locus YBR231C, strain swc5, stronger effect = lower value 1.02 | locus YBR279W, strain paf1, stronger effect = lower value 0.996 | locus YCL011C, strain gbp2, stronger effect = lower value 0.985 | locus YCL016C, strain dcc1, stronger effect = lower value 0.979 | locus YCL029C, strain bik1, stronger effect = lower value 1.01 | locus YCL069W, strain vba3, stronger effect = lower value 0.988 | locus YCR088W, strain abp1, stronger effect = lower value 0.988 | locus YDL005C, strain med2, stronger effect = lower value 0.982 | locus YDL035C, strain GPR1, stronger effect = lower value 1.02 | locus YDL040C, strain nat1, stronger effect = lower value 0.99 | locus YDL074C, strain BRE1, stronger effect = lower value 1.03 | locus YDL101C, strain DUN1, stronger effect = lower value 1.02 | locus YDL134C, strain PPH21, stronger effect = lower value 1.01 | locus YDL185W, strain tfp1, stronger effect = lower value 0.959 | locus YDL192W, strain arf1, stronger effect = lower value 1.01 | locus YDR001C, strain nth1, stronger effect = lower value 0.977 | locus YDR069C, strain doa4, stronger effect = lower value 0.988 | locus YDR101C, strain arx1, stronger effect = lower value 1.01 | locus YDR137W, strain rgp1, stronger effect = lower value 0.999 | locus YDR150W, strain NUM1, stronger effect = lower value 1.01 | locus YDR159W, strain sac3, stronger effect = lower value 1.03 | locus YDR162C, strain NBP2, stronger effect = lower value 1.01 | locus YDR195W, strain ref2 0.946 | locus YDR297W, strain sur2, stronger effect = lower value 1.02 | locus YDR318W, strain mcm21, stronger effect = lower value 1.02 | locus YDR334W, strain swr1, stronger effect = lower value 0.982 | locus YDR335W, strain msn5, stronger effect = lower value 0.995 | locus YDR388W, stronger effect = lower value 1.02 | locus YDR392W, strain spt3, stronger effect = lower value 1.02 | locus YDR502C, strain sam2, stronger effect = lower value 1.02 | locus YEL003W, strain gim4, stronger effect = lower value 0.989 | locus YEL037C, strain rad23, stronger effect = lower value 0.981 | locus YEL061C, strain CIN8 (second series), stronger effect = lower value 0.98 | locus YEL061C, strain CIN8, stronger effect = lower value 1.01 | locus YER015W, strain faa2, stronger effect = lower value 0.99 | locus YER016W, strain bim1, stronger effect = lower value 0.987 | locus YER110C, stronger effect = lower value 1.01 | locus YER111C, strain swi4, stronger effect = lower value 1 | locus YER155C, strain BEM2 (second series), stronger effect = lower value 1.02 | locus YER155C, strain BEM2, stronger effect = lower value 1.01 | locus YER167W, strain BCK2, stronger effect = lower value 1.02 | locus YFR010W, strain ubp6, stronger effect = lower value 0.969 | locus YGL078C, strain dbp3, stronger effect = lower value 1.01 | locus YGL086W, strain mad1, stronger effect = lower value 1.01 | locus YGL167C, strain pmr1, stronger effect = lower value 0.976 | locus YGL173C, strain kem1, stronger effect = lower value 1 | locus YGL227W, strain vid30, stronger effect = lower value 1 | locus YGL240W, strain doc1, stronger effect = lower value 1.03 | locus YGL248W, strain PDE1, stronger effect = lower value 1.01 | locus YGL253W, strain hxk2, stronger effect = lower value 0.991 | locus YGR078C, strain PAC10, stronger effect = lower value 1.02 | locus YGR135W, strain pre9, stronger effect = lower value 1.02 | locus YGR229C, strain SMI1, stronger effect = lower value 1.04 | locus YGR252W, strain gcn5, stronger effect = lower value 1.05 | locus YHR013C, strain ard1, stronger effect = lower value 0.972 | locus YHR027C, strain rpn1, stronger effect = lower value 0.993 | locus YHR030C, strain SLT2, stronger effect = lower value 1.01 | locus YHR079C, strain IRE1 (second series), stronger effect = lower value 1.03 | locus YHR094C, strain hxt1, stronger effect = lower value 1.01 | locus YHR129C, strain ARP1, stronger effect = lower value 0.998 | locus YHR142W, strain chs7, stronger effect = lower value 0.979 | locus YHR200W, strain rpn10, stronger effect = lower value 1.02 | locus YIL066C, strain RNR3, stronger effect = lower value 1.02 | locus YIL073C, strain SPO22, stronger effect = lower value 1.07 | locus YIL125W, strain kgd1, stronger effect = lower value 1.02 | locus YIR030C, strain dcg1, stronger effect = lower value 1.02 | locus YJL092W, strain hpr5, stronger effect = lower value 0.976 | locus YJL095W, strain BCK1 (second series), stronger effect = lower value 0.993 | locus YJL095W, strain BCK1, stronger effect = lower value 1.01 | locus YJL115W, strain asf1, stronger effect = lower value 0.973 | locus YJL129C, strain trk1, stronger effect = lower value 0.999 | locus YJL134W, strain LCB3, stronger effect = lower value 1.02 | locus YJL154C, strain vps35, stronger effect = lower value 0.976 | locus YJL164C, strain tpk1, stronger effect = lower value 0.998 | locus YJL166W, strain qcr8, stronger effect = lower value 1.02 | locus YJL168C, strain set2, stronger effect = lower value 1.02 | locus YJL187C, strain SWE1 (second series), stronger effect = lower value 1.01 | locus YJR043C, strain POL32, stronger effect = lower value 1.03
